# According to PubChem BioAssay:
# The source made the active and inactive calls. Unless noted, the rule behind the calls is not given here.
# Assays:
# [1] = resazurin metabolic signal in HepG2 cells – cell-based, resazurin fluorescence, 24 h, PK04 Diversity Set, profiling panel (AID 1172); conditions: HepG2 viability, higher = more signal; note: test concentration not given here
# [2] = budding yeast growth changes without added modifier – OD600, strain BY4716, 24 h, basal condition, primary screen (AID 1173); conditions: S. cerevisiae BY4716 growth, OD600, 24 h; higher = more signal, called active from +8 up or from −8 down
# [3] = viability profiling in MM1S myeloma cells – cell-based, resazurin fluorescence, basal, 24 h, PK04 Diversity Set, profiling panel (AID 1174); conditions: higher = more signal, called active from +8 up or from −8 down;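 note: MM1S multiple myeloma cell line; test concentration not given here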
# [4] = target: Dihydroorotate dehydrogenase (quinone), mitochondrial (Plasmodium falciparum (isolate 3D7)) (UniProt Q08210); assay: inhibition of P. falciparum DHODH – biochemical, C-terminal His tag, absorbance 600 nm, primary screen (AID 1175); conditions: PfDHODH enzyme, DCIP absorbance 600 nm; higher = more signal, called active from +8 up or from −8 down;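 note: recombinant parasite enzyme with a five histidine tag at its C terminus; test concentration not given here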
# Sequence of Dihydroorotate dehydrogenase (quinone), mitochondrial (Plasmodium falciparum (isolate 3D7)) (Q08210 whole entry, looked up): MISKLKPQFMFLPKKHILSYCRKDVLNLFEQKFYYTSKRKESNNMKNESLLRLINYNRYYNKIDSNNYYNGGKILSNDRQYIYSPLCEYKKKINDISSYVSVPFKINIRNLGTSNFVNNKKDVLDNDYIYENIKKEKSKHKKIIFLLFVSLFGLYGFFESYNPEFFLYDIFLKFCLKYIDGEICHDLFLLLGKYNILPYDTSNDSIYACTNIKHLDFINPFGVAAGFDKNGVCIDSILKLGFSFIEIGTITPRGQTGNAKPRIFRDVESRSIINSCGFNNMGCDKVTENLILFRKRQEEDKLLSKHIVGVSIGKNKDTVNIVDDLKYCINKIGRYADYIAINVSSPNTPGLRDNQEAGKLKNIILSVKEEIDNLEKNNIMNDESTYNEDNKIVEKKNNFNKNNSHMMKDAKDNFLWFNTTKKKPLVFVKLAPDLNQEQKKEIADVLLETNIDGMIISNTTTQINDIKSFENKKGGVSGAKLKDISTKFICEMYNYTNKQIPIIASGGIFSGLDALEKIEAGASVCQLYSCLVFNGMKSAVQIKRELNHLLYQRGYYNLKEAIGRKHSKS
# [5] = inhibition of PAO1 biofilm formation – strain PAO1, LB-PBS medium, absorbance 600 nm, primary screen (AID 1176); note: test concentration not given here; conditions: P. aeruginosa PAO1 growth/biofilm, A600, 12 h; higher = more signal
# [6] = growth modulation of vineyard yeast isolate – strain RM11-1a, OD600, basal, 24 h, primary screen (AID 1177);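 note: cultures grown under basal conditions with no added stressor; test concentration not given here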; conditions: S. cerevisiae RM11-1a growth, OD600, 24 h; higher = more signal, called active from +8 up or from −8 down
# [7] = growth of efflux-deficient E. coli DRC39 – strain DRC39, OD650, 24 h, E. coli filamentation inducers, primary screen (AID 1178);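 note: growth measured as culture turbidity by optical density at 650 nm; test concentration not given here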; conditions: E. coli DRC39 acrAB, higher = more signal, called active from +8 up or from −8 down
# [8] = growth of efflux-deficient E. coli DRC39 – strain DRC39, OD650, 48 h, E. coli filamentation inducers, primary screen (AID 1179);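 note: screen aims at cell division blockers that make cells filament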; conditions: E. coli DRC39 delta-acrAB growth, higher = more signal, called active from +8 up or from −8 down
# [9] = viability profiling in RPMI8226 myeloma cells – cell-based, resazurin fluorescence, basal, 24 h, PK04 Diversity Set, profiling panel (AID 1180); conditions: higher = more signal;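 note: RPMI8826 multiple myeloma cell line at 5000 cells per well; test concentration not given here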
# [10] = target: E3 ubiquitin-protein ligase XIAP (Homo sapiens) (UniProt P98170); assay: small molecules binding XIAP protein – biophysical, small-molecule microarray, fluorescence 635 nm, primary screen (AID 1181); conditions: higher = more signal;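 note: score merges 667 nm emission and signal to noise over triplicate slides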
# Sequence of E3 ubiquitin-protein ligase XIAP (Homo sapiens) (P98170 whole entry, looked up): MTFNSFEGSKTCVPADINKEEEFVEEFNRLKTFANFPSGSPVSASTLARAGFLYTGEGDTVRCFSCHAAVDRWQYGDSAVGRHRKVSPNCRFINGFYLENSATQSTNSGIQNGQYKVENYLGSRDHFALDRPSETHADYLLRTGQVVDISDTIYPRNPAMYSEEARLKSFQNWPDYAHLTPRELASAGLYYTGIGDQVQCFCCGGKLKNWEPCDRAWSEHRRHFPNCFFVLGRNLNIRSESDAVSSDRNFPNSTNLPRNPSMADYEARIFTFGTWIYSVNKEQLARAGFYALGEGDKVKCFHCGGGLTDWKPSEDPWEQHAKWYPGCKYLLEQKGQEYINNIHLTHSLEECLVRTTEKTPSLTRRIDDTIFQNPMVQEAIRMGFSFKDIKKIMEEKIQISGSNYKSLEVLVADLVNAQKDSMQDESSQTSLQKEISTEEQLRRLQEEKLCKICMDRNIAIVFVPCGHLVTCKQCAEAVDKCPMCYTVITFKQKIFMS
SMILES,z-score [1],z-score [2],z-score [3],composite z-score [4],z-score [5],z-score [6],z-score [7],z-score [8],z-score [9],composite z-score [10]
CN(C)C(=O)[C@@]1(Cc2ccccc2CN=[N+]=[N-])N=C(c2ccc(OCCCO)cc2)O[C@H]1c1ccccc1,0.0128,1.11 (inactive),-1.82 (inactive),1.12 (inactive),0.41 (inactive),1.39 (inactive),0.316 (inactive),0.0743 (inactive),-3.38,-0.0118
[N-]=[N+]=NCc1ccccc1C[C@@]1(C(=O)NCC(O)CO)N=C(c2ccc(OCCCO)cc2)O[C@@H]1c1ccccc1N=[N+]=[N-] (stereo not given in full),-2.35,-0.927 (inactive),-2.87 (inactive),2.22 (inactive),1.35 (inactive),0.977 (inactive),0.707 (inactive),-0.506 (inactive),-2.85,0.1
COC(=O)[C@@]1(Cc2ccccc2)[C@H]2c3cc(C(=O)N4CCCC4)n(Cc4cccc5ccccc45)c3C[C@H]2CN1C(=O)c1ccccc1,-1.13,1.37 (inactive),-1.65 (inactive),-0.323 (inactive),-0.347 (inactive),0.224 (inactive),-0.131 (inactive),-0.0176 (inactive),-1.9,-0.0082
